Rows were chosen to be rich in hits. Some 3.3% of all compounds tested hit in one or more screens of this group.
PRMT1 inh: inhibitors of human PRMT1. Q99873. recombinant PRMT1, activity-based probe fluorescence polarization. inhibition, % at 2.79 µM. hit rate 1.3% among 370,000. AID 652257;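 active = inhibition above about 21% made by adding two undisclosed values, limit read from the data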
NOD2 RIPK2 PPI: blocks binding of human NOD2 to RIPK2. inhibition, % at 4.98 µM. O43353. hit rate 0.38% among 360,000. AID 624267. CHO BLA complementation NOD2-RIPK2, CCF4 ratio; in the data active = inhibition above about 21%;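 also: 0% = vehicle only and 100% = reference blocker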
Target sequence (O43353 whole entry, looked up): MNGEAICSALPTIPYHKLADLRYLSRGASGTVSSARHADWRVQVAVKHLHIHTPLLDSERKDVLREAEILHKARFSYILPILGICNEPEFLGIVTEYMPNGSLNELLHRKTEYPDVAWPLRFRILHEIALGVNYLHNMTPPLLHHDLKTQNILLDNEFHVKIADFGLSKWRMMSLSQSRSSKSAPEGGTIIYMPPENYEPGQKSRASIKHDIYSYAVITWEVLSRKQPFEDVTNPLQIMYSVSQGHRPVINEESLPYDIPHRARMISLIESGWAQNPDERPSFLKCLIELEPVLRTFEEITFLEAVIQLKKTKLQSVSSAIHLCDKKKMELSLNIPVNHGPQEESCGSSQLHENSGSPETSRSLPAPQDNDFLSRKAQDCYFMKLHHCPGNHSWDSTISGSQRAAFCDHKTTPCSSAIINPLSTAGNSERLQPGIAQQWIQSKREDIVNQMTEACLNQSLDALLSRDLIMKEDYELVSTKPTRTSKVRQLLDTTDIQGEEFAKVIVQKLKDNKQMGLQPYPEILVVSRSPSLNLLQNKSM
ABHD5-PLIN5 inh: inhibitors of human ABHD5-perilipin-5 interaction. Q00G26+Q8WTS1. Split G. princeps luciferase complementation, luminescence, 4 h. inhibition, % at 4 µM. hit rate 0.78% among 360,000;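 active = inhibition above the mean inhibition across every tested compound plus 3 SD, cut at about 22% in these data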;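 also: 0% = DMSO only wells and the 100% control is not disclosed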
TLR4 MyD88 comp: inhibitors of human TLR4-MyD88 binding. inhibition, % at 8.4 µM. O00206+Q99836. hit rate 0.18% among 200,000. HeLa CL3-4 TLR4/MyD88 BLA complementation, FRET ratio; in the data active = inhibition above about 25%;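 also: 0% = vehicle and 100% = reference inhibitor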
rCAG RNA binder: r(CAG) repeat RNA binding. inhibition, % at 3 µM. AID 651821. hit rate 1.3% among 370,000. TO-PRO-1 dye displacement fluorescence;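 active = inhibition above the plate cutoff, the mean of all test compounds on that plate plus 3 SD, cut at about 35% in these data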;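 also: 0% = DMSO alone and 100% = 100 µM mitoxantrone as full dye displacement; higher means more dye released from RNA so lower well fluorescence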
TLR9-MyD88 inh: inhibitors of human TLR9-MyD88 binding; Q9NR96+Q99836; CHO BLA complementation TLR9-MyD88, CCF4 FRET ratio; inhibition, % at 4.98 µM; hit rate 0.21% among 340,000; AID 504734;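 active = inhibition above the mean over all tested compounds plus 3 SD, cut at about 21% in these data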;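 also: 0% = DMSO only wells and 100% = clavulanate BLA inhibitor control wells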
rCAG binder conf: r(CAG) RNA repeat binding, confirmation | TO-PRO-1 dye displacement fluorescence | shares compounds with rCAG RNA binder | AID 652065 | inhibition, % at 3 µM | hit rate 70% among 4,300;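 active = inhibition above a per-plate cutoff, the mean inhibition of sample wells plus 3 SD, cut at about 35% in these data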;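 also: loss of TO-PRO-1 fluorescence as compound displaces dye from 1x1 AA loop RNA; 0% = DMSO only wells and 100% = 100 µM mitoxantrone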
dCAG dye counter: counter-screen for rCAG RNA binders: DNA CAG dye complex inhibitors | shares compounds with rCAG RNA binder | d(CAG) DNA oligo TO-PRO-1 dye displacement, fluorescence | inhibition, % at 3 µM | hit rate 94% among 4,300 | AID 652068;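 active = inhibition above its plate's cutoff, the mean test-well inhibition plus 3 SD, cut at about 4.8% in these data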;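 also: 0% = DNA dye mix with DMSO and 100% = 100 µM mitoxantrone; hits displace the dye from DNA and so lower well fluorescence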
* marks the source's active call; other numbers are inactive results; nt = no result given; ! = not confirmed by another sample.

SMILES	PRMT1 inh	NOD2 RIPK2 PPI	ABHD5-PLIN5 inh	TLR4 MyD88 comp	rCAG RNA binder	TLR9-MyD88 inh	rCAG binder conf	dCAG dye counter
CCc1nnc(NS(=O)(=O)c2ccc(N=Cc3c(C)[nH]n(-c4ccc(Cl)cc4)c3=O)cc2)s1	5	-13	-22	-4	49*	3	84*	59*
C=CCCC1(C)C(=O)N(c2ccccc2)c2ccccc21 (centres undefined)	1	5	-2	-15	-5	4	nt	nt
Cc1ccc(-c2csc(NC(=O)CSc3nc(C)cc(=O)[nH]3)n2)cc1	20	nt	nt	-2	56*	nt	54*	19*
CC(C)CC1C(=O)N(Cc2cn(CCC3OCCO3)nn2)CCS(=O)(=O)N1Cc1ccc(-c2cccc(N(C)C)c2)cc1 (centres undefined)	-1	0	1	nt	6	1	nt	nt
CC1(C(=O)NS(=O)(=O)c2cccc(C#N)c2)CCN1C(=O)c1ccccc1CCc1ccccc1 (centres undefined)	0	1	-12	nt	46*	nt	39*	9.5*
CC(OC(=O)CCNS(=O)(=O)c1ccc(Cl)cc1)C(=O)N(C)Cc1ccccc1 (centres undefined)	1	-5	-1	nt	-1	5	nt	nt
O=C(CN(Cc1ccc(Cl)cc1)C(=O)CNS(=O)(=O)c1ccccc1)NCC1CCCO1 (centres undefined)	-1	4	-4	nt	-4	1	nt	nt
Cc1ccc(C)c(OCC(=O)Nc2cc(NC(=O)COc3cc(C)ccc3C)cc(C(=O)O)c2)c1	8	3	-8	nt	49*	-4	77*	41*
C[C@H]1O[C@@H](n2c3ccc(Cl)cc3c3ccc4c5cc(Cl)ccc5[nH]c4c32)[C@H](O)[C@H](O)[C@H]1O	0	nt	nt	nt	78*	nt	54*	43*
Cc1cccc(C(=O)N=c2c(C#N)cc3c(=O)n4cccc(C)c4nc3n2Cc2ccco2)c1	25*!	0	50*!	-7	47*	-5	38*	18*
CC(=O)NNc1cc(C)nc(N)n1	-4	-11	-1	nt	66*	nt	3	1
COc1cc2cccc(OC)c(=O)c2c(OC)c1OC	3	-12	9	-7	-3	4	nt	nt
O=C1C2Sc3[nH]c(=O)sc3C(c3ccccc3)C2C(=O)N1c1ccccc1 (centres undefined)	7	-19	-9	-1	16	-9	nt	nt
COc1ccc([C@@H]2CC=C(C(=O)O)[C@H](c3ccc(C(C)(C)C)cc3)N2S(=O)(=O)c2ccc(C)cc2)cc1OC	-2	-18	1	nt	67*	-1	66*	28*
Cc1cc(C(=O)COC(=O)c2ccc(CO)cc2)c(C)n1CC1COc2ccccc2O1 (centres undefined)	3	-2	4	-13	5	-6	nt	nt
COc1ccc(N/N=C(\C#N)C(=N)N2CCCCC2)cc1	4	-2	6	nt	0	9	nt	nt
O=C(/C=C/c1ccc(-c2ccccc2[N+](=O)[O-])o1)c1ccc(Br)cc1	19	2	6	-3	22	-6	nt	nt
COc1ccccc1N1CCN(S(=O)(=O)c2c(C)[nH]c(=O)[nH]c2=O)CC1	9	-7	0	-13	0	-8	nt	nt
CC(=NNC(=S)N1CCN(c2ccccn2)CC1)c1ccccn1	5	4	-8	nt	11	-10	nt	nt
CCOc1ccc(N2C(=O)CC(SCc3nc4ccccc4[nH]3)C2=O)cc1 (centres undefined)	15	3	-12	-10	7	8	nt	nt
Cc1ccc(-n2nc(C)c3c2NC2=C(C(=O)CC(C)(C)C2)C3c2ccccc2OCC(=O)O)cc1 (centres undefined)	9	-6	-3	-11	37*	13	41*	9.4*
CCCSc1cc(NCCOC(=O)CCC)c([N+](=O)[O-])c2nonc12	21	-5	-22	7	3	-4	nt	nt
COc1ccc(Nc2nc3ccccc3nc2NS(=O)(=O)c2ccc(NC(C)=O)cc2)cc1	0	-7	9	nt	80*	-3	60*	21*
Cc1cccc(-n2c(O)c(C=Nc3ccccc3-c3n[nH]c(=S)[nH]c3=O)c3ccccc3c2=O)n1	11	-11	-1	nt	46*	-6	44*	13*
COCCn1c(=S)[nH]c2cc(C(=O)NCCc3ccccc3)ccc2c1=O	1	-5	3	nt	0	2	nt	nt
COc1cc2c(C(=O)O)c(C)n(-c3ccccc3)c2c2ccccc12	0	-9	-12	nt	36*	-16	22	6.1*
